# A selection: hits, their analogues and other compounds. The true share with any hit is near 7.5%.
# FLuc modulator: counter-screen for miR-21 project: firefly luciferase inhibitors or activators | AID 588342 | P08659 | hit rate 6.9% among 360,000 | purified FLuc, Km substrates, luminescence inhibition | Potency, µM (doses to about 57.5 µM), for inactives: at the highest dose activity change, negative = inhibition, most hits filed as inhibitors;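 also: plate controls were vehicle for no effect and reference inhibitor for full effect; nearly all actives have a fitted effect of over 55% in size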
# Target sequence (P08659 whole entry, looked up): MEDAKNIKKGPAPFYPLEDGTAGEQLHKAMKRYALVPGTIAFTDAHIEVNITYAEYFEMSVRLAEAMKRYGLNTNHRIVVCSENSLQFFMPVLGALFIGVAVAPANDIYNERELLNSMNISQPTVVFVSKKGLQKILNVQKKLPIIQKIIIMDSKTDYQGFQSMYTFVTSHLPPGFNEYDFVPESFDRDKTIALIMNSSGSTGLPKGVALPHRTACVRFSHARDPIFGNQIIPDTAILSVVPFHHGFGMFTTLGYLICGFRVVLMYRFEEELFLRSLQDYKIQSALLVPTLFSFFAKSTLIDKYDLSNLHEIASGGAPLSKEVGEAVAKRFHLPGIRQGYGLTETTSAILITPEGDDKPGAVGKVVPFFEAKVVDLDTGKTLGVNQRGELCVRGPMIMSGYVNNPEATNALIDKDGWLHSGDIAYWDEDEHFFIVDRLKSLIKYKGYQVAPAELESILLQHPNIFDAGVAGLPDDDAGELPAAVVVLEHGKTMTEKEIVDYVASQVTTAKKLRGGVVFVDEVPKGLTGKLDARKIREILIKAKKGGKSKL
#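 Biochemical qHTS of compounds, final roughly 60 µM downward over six points, against 10 nM purified firefly luciferase using Km concentrations of substrates (10 uM D-luciferin, 10 uM ATP) in Tris acetate pH 7.5 buffer; luminescence output.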
# Rab9 prom act: activators of Rab9 promoter. AID 485297. Potency, µM (highest dose often 9.22 µM), for inactives: top-dose activation, negative = inhibition, most hits filed as activators. Huh7 Rab9 promoter-luciferase reporter, luminescence, 24 h. hit rate 2.8% among 320,000; also: % of control where 0% means no effect; nearly all actives have a fitted effect of over 60% in size
#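 Promoter activation is measured as luciferase luminescence in Huh7 cells stably transfected with a Rab9 promoter–luciferase construct, following 24 h compound exposure at 37 °C and 10 min reagent incubation at ambient temperature.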
# NPC1 promoter act: activators of NPC1 promoter; Huh7 NPC1 promoter luciferase reporter, 24 h; Potency, µM (top dose mostly 9.22 µM), without a hit: at the highest dose activation, usual class: activators; hit rate 2.4% among 320,000; also: % of control where 0% means no effect; nearly all actives have a fitted effect of over 60% in size
#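 NPC1 promoter–luciferase Huh7 cells; 24 h compound; luminescence.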
# SMN2 splice enh: increases expression of the SMN2 splice variant. HEK293 SMN2-luciferase splicing reporter, luminescence, 30-36 h. Potency, µM (series often up to 46.1 µM), inactives show top-dose activity change, positive = activation, most hits filed as activators. hit rate 2.8% among 210,000; also: % of control where 0% means no effect; nearly all actives have a fitted effect of over 55% in size
#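 qHTS luciferase splicing reporter: luminescence rises when SMN2 exon 7 is included in transfected HEK293 cells. Compound exposure lasted 30-36 h at 37C, with 4.5 mM final sodium butyrate as control, followed by a ONE-Glo read.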
# ELG1 genotoxic: induces genotoxicity in HEK293T cells with luciferase-tagged ELG1 | HEK293T ELG1-luciferase reporter, luminescence, 16 h | Potency, µM (highest dose often 46 µM), for the others: at the top dose activity change, positive = activation, actives largely listed as activators | hit rate 1.3% among 330,000 | AID 504466; also: % of control where 0% means no effect; nearly all actives have a fitted effect of over 60% in size
#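 Genotoxic stress is detected as increased luminescence from luciferase-tagged ELG1 in HEK293T cells, measured with ONE-Glo after a 16 hr treatment at 37 °C.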
# The depositor's hits bear a star; ? = inconclusive; . = not tested or not shown; [ ] = another dose, or the depositor's remark. Calls follow the shape of the dose curve; as a rule, active = well fitted curve in the direction sought with a large enough effect; inconclusive = small, poorly fitted or top-dose-only effect, or another doubt; inactive = no such curve, though single readings can be large; an effect the other way counts as inactive or inconclusive. Potency is read from the fitted curve at half-maximal effect.
SMILES,FLuc modulator,Rab9 prom act,NPC1 promoter act,SMN2 splice enh,ELG1 genotoxic
CC(=O)Nc1ccccc1C(=O)C(=O)Nc1ccc(C)c(F)c1,?,1.8µM*,3.5µM*,6.3µM*,?
COc1cccc(NC(=S)N(CCN(C)C)C(C)c2ccco2)c1 (centres undefined),9%,12%,-2%,-8%[1.84 µM],-3%
Cc1ccc(C(=O)NCCC(=O)N2CCOCC2)cc1,11µM*,2.5µM*,1.6µM*,.,13µM*
Cc1ccccc1NC(=O)c1cnn(-c2ccccc2)c1C,13µM*,?,?,.,4%
O=C(Nc1ccc(S(=O)(=O)Nc2ncccn2)cc1)C1COc2ccccc2O1 (centres undefined),3%,-4%,0%,9%,4%
CCOc1ccccc1OCCCC(=O)Nc1sccc1C(N)=O,-10%,0%,3%,-20%,-4%
C(=C\c1nnc(-c2cccs2)o1)/c1ccccc1,5.4µM*,2.5µM*,2.5µM*,?,?
CC1CCN(S(=O)(=O)c2ccc(NC(=O)CCN3C(=O)c4ccccc4C3=O)cc2)CC1,-7%,-2%,-1%,-5%,3%
CC(=O)C1=C(NC(=O)c2ccc(F)cc2)CC2C1C2(C)C (centres undefined),21µM*,13%,1%,-16%,-4%
CCCOc1ccc(CNC(=O)C2CCN(c3nnc(N4CCCC4=O)s3)CC2)cc1,-2%,-8%,0%,.,0%
CCN1CCN(C(=O)C2COc3ccccc3O2)CC1 (centres undefined),0%,0%,-1%,.,-1%
Cc1cccc(/C(N)=N/OC(=O)c2ccc(Br)o2)c1,4.3µM*,2%,22%,?,?
COc1cc(C)c(C)cc1S(=O)(=O)Nc1cccc(-c2ccc(N3CCOCC3)nn2)c1,27µM*,.,.,.,.
NS(=O)(=O)c1cccc(NC(=O)c2cc(=O)c3ccccc3o2)c1,-9%,-1%,-1%,.,-1%
O=C(COc1ccc(Cl)cc1)Nc1cccc(S(=O)(=O)NC2=NCCCCC2)c1,15µM*,-6%,3%,.,16%
CSc1nc2c(cnn2-c2ccccc2)c(=O)n1N,?,30%,?,?,18%
COc1cccc(C(=O)NC2=NCCS2)c1,6µM*,0.56µM*,1µM*,2µM*,?
O=C(/C=C/c1ccc(Br)cc1)NC(=S)N1CCOCC1,13µM*,-4%,2%,.,6%
COc1ccc(OCCSc2ncccn2)cc1,7.6µM*,1.6µM*,2.2µM*,14µM*,3.7µM*
COc1ccc2nc(Cl)c(/C=N/Nc3ccccn3)cc2c1,0.54µM*,?,28%,?,?
O=C(NCCCn1ccnc1)C(=O)NCC1OCCN1S(=O)(=O)c1ccc(Br)cc1 (centres undefined),-3%,-1%,-5%,-31%,-7%
CCOCCOC(=O)COc1ccc(N2C(=O)c3ccccc3C2=O)cc1,19µM*,-6%,-7%,2%,-7%
COCCSc1nnc(NC(=O)C2CC(=O)N(c3ccc(C)cc3)C2)s1 (centres undefined),?,0%,-5%,-1%,0%
CCc1ccc(C(=O)Nc2nc(C)cs2)s1,0.95µM*,-16%,-12%,.,?
O=C(O)CCC/C=C\C/C=C\C=C\[C@@H](O)C/C=C\CCCCCO,.,.,.,-5%,.
SMILES,FLuc modulator,Rab9 prom act,NPC1 promoter act,SMN2 splice enh,ELG1 genotoxic
Cc1ccc2cccc(S(=O)(=O)Nc3ccc4c(c3)OCO4)c2n1,2%,-3%,-2%,7.1µM*,5%
Cc1cc(C)c(S(=O)(=O)N2CCOC2CNC(=O)C(=O)NCCN2CCOCC2)c(C)c1 (centres undefined),6%,5%,-6%,.,0%
O=C(Cc1ccccc1)Nc1nc2ccccc2s1,27µM*,27%,25%,?,13%
O=C(Nc1ccc(Cl)cc1)N1CCOC12CCC1(CC2)OCCO1,17µM*,16%,3%,8%,-1%
N#Cc1nc(-c2ccccc2)oc1NCC1CCCO1 (centres undefined),-18%,-1%,2%,-3%,3%
O=C(O)c1cccc(NC(=S)N/N=C/c2ccccc2OCc2cccc(Br)c2)c1,?,0%,-1%,6%,3%
COc1ccc(/C=N/NC(=O)c2cccc(C(=O)N/N=C/c3ccc(OC)cc3)n2)cc1,0.3µM*,25%,15%,.,?
CCC(=O)Nc1cccc(NC(=O)c2cc3ccccc3o2)c1,2.4µM*,0.71µM*,2µM*,?,?
Cc1cc(F)c(F)c(C(=O)N2CCC(C)CC2)c1Cl,0%,-1%,-7%,.,-4%
O=C(Nc1ccc2c(c1)OCO2)c1c(F)cccc1F,12µM*,3.2µM*,3.5µM*,10µM*,?
CCOC(=O)N1CCN(CC(=O)Nc2nc3ccc(OC)cc3s2)CC1,-10%,2%,-1%,.,-4%
Cc1ccnc(Nc2nc(-c3c(C)nc4sccn34)cs2)c1,8.5µM*,-4%,11%,-71%,-6%
O=c1[nH]c(C2CC2)nc2sc3c(c12)CCCC3,-14%,-10%,-3%,-3%,2%
O=C(CCc1nnc(C2CCCCC2)o1)N1CCN(C2CCCCC2)CC1,-3%,0%,0%,.,0%
Cc1ccc(CNC(=O)c2oc3ccc(S(=O)(=O)N4CCOCC4)cc3c2C)cc1,3%,-1%,0%,5.6µM*,-20%
CCc1nnc(SCc2nc(-c3cccc(Cl)c3)oc2C)c2cc3sc(C)cc3n12,-2%,.,.,.,.
Cc1cc2cccc(C)c2nc1SCC(=O)N(C)c1nc(-c2ccccc2)cs1,0%,2%,3%,-12%,1%
Cc1ccc(N=Nc2c(O)n(CN3CCOCC3)c3ccccc23)cc1,2.7µM*,0.4µM*,1.4µM*,22µM*,3.7µM*
COP(=O)(OC)C(NC(=O)Nc1ccccc1)c1ccccc1 (centres undefined),4%,7%,-3%,.,-1%
COc1cccc(C2=NOC(C(=O)NC(C)C)C2)c1 (centres undefined),-2%,-4%,1%,1%,1%
CCOc1ccc(NS(=O)(=O)c2ccc(C(=O)N(C)CCc3ccc(OC)c(OC)c3)cc2)cc1,3%,-9%,-6%,.,-14%
O=C(NNC(=O)c1ccccc1-n1cccc1)c1cccc(Cl)c1,2%,-9%,0%,0%,0%
Fc1ccc(CNc2ncnc3c2cnn3-c2ccccc2)cc1,?,.,.,-17%,.
O=C(Nc1ncc2c(n1)-c1ccccc1CC2)c1ccccc1,?,11%,23%,3%,2%
